Measurements from PubChem BioAssay.
The source made the active and inactive calls.

Tests used:
[1] = binders of probe aFSTL3 on microarray, primary screen, stem cell growth factor project, biochemical, small-molecule microarray, fluorescence 635/667 (AID 1064); conditions: higher = more signal;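 also: measures binding of the biotinylated anti-FSTL3 antibody to printed compounds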
[2] = binders from COS7 lysate, DM2A8 probe, primary screen, torsin A project, cell lysate, small-molecule microarray, fluorescence 635/667 (AID 1065); conditions: higher = more signal, COS7 lysate expressing mutant human TOR1A
[3] = binders of probe aFGF2 on microarray, primary screen, stem cell growth factor project, biochemical, small-molecule microarray, fluorescence 635/667 (AID 1067); conditions: higher = more signal;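 also: measures binding of biotinylated aFGF2 protein to printed compounds on slides; z-score merges feature fluorescence and signal-to-noise across triplicate slides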
[4] = binders of probe aFGF10 on microarray, primary screen, stem cell growth factor project, biochemical, small-molecule microarray, fluorescence 635/667 (AID 1071); conditions: higher = more signal;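 also: score merges 667 nm spot intensity and signal to noise from triplicate slides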
[5] = target: Neurogenic locus notch homolog protein 2 (Homo sapiens) (UniProt Q04721); assay: Notch2 binders on small-molecule microarrays, primary screen, biochemical, small-molecule microarray, 635 nm fluorescence, stem cell growth factors (AID 1073); conditions: Notch2 binding, higher = more signal
Neurogenic locus notch homolog protein 2 (Homo sapiens), sequence (Q04721 whole entry, looked up, canonical isoform): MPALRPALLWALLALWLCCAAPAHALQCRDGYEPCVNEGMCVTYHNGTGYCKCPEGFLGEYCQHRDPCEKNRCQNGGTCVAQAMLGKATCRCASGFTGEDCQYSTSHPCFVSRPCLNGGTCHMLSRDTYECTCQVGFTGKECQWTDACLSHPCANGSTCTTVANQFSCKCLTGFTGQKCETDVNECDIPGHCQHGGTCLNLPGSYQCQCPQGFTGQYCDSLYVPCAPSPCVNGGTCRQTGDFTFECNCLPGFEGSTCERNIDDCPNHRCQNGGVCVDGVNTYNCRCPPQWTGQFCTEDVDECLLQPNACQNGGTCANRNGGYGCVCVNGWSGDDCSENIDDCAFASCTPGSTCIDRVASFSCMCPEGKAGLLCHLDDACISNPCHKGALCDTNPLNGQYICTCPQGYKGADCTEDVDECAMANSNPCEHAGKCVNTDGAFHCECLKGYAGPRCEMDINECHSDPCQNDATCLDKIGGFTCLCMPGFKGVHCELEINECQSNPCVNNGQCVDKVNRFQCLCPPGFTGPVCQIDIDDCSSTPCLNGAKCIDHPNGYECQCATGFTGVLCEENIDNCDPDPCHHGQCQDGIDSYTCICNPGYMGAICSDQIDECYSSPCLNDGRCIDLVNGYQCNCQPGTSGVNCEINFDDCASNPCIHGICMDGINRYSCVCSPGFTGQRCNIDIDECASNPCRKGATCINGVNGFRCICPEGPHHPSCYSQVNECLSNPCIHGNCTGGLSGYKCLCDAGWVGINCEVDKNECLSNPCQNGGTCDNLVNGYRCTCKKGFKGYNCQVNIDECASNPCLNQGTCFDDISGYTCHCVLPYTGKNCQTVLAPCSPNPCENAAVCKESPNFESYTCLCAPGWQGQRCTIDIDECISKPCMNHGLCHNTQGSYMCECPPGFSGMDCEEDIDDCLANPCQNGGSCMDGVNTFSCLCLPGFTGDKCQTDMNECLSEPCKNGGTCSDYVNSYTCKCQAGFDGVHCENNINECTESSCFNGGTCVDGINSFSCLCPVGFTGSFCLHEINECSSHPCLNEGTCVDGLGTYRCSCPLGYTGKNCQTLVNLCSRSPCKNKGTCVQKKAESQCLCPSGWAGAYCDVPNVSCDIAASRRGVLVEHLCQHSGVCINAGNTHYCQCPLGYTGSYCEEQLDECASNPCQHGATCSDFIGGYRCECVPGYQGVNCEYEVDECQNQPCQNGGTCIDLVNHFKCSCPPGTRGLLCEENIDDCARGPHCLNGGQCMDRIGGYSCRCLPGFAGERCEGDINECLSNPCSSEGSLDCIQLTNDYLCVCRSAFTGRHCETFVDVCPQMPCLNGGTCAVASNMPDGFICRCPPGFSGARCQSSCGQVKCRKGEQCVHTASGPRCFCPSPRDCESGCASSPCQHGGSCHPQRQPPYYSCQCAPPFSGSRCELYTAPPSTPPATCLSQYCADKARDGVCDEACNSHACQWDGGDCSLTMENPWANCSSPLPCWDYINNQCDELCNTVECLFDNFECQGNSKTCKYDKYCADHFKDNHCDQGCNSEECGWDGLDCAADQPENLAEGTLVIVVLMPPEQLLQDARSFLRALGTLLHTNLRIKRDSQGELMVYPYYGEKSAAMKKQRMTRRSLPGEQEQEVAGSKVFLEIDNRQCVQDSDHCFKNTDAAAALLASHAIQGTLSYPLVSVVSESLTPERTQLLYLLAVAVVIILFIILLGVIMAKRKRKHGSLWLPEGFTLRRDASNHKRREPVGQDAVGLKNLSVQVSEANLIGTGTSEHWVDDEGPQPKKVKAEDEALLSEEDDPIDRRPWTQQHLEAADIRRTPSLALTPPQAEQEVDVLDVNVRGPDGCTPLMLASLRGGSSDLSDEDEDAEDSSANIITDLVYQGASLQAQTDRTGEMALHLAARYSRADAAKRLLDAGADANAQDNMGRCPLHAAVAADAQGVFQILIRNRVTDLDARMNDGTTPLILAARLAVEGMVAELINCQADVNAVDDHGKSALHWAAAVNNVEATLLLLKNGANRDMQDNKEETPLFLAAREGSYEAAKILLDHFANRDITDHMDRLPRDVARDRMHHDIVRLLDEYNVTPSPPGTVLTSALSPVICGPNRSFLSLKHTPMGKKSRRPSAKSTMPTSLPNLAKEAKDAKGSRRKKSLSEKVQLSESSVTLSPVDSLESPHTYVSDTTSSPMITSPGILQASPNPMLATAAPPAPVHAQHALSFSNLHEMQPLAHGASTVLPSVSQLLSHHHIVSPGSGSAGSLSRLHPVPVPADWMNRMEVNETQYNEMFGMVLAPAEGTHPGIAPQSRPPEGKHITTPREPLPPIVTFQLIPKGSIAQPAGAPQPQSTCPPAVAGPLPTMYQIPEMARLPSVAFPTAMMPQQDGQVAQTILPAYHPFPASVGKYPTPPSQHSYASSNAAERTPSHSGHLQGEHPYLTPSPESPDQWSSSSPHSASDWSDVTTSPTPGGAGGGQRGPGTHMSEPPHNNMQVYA

[6] = target: Pro-neuregulin-1, membrane-bound isoform (Homo sapiens) (UniProt Q02297); assay: NRG1 binders on small-molecule microarrays, primary screen, psychiatric disease protein project, biochemical, small-molecule microarray, fluorescence 635/667 (AID 1075); conditions: NRG1 binding, 635 nm fluorescence, higher = more signal;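 also: score combines 667 nm spot fluorescence with signal to noise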
Pro-neuregulin-1, membrane-bound isoform (Homo sapiens), sequence (Q02297 whole entry, looked up, the tested form may be a part, canonical isoform): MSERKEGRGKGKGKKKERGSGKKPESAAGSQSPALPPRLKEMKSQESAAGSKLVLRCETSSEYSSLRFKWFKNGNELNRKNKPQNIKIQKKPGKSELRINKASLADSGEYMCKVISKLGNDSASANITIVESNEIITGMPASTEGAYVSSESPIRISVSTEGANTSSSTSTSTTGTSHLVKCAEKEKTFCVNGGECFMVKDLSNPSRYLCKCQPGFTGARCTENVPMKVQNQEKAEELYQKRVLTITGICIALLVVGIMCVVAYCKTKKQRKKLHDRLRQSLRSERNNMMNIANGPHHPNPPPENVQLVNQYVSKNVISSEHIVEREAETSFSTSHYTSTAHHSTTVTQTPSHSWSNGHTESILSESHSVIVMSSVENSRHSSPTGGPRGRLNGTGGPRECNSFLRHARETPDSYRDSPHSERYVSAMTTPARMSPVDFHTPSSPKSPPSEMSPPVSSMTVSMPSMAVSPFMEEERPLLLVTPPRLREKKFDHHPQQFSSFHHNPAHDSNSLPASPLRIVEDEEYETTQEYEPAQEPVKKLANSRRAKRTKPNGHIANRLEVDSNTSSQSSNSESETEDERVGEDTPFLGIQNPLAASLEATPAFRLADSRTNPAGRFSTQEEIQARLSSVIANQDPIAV

[7] = system: Neuregulin-1 EGF-like domain; assay: binders of neuregulin-1 EGF-like domain, primary screen, biochemical, small-molecule microarray, 635 nm fluorescence (AID 1081); conditions: small-molecule microarray binding, higher = more signal;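 also: binding of the protein to compounds printed on small-molecule microarray slides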
[8] = FRG1 promoter luciferase signal modulators, primary screen, FRG1 inhibition for FSHD, cell-based, C2C12 myotubes, firefly/Renilla luciferase, luminescence (AID 1084); conditions: higher = more signal, called active from +8 up or from −8 down
[9] = binders of probe aFST on microarray, primary screen, stem cell growth factor project, biochemical, small-molecule microarray, fluorescence 635/667 (AID 1086); conditions: higher = more signal;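 also: score merges 667 nm fluorescence with signal-to-noise of each printed compound spot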
[10] = binders of probe aHhip on microarray, primary screen, stem cell growth factor project, biochemical, small-molecule microarray, fluorescence 635/667 (AID 1087); conditions: higher = more signal;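 also: score merges spot fluorescence at 667nm with spot signal to noise ratio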

SMILES	composite z-score [1]	composite z-score [2]	composite z-score [3]	composite z-score [4]	composite z-score [5]	composite z-score [6]	composite z-score [7]	z-score [8]	composite z-score [9]	composite z-score [10]
COc1ccc(C(O)C2C=CC3C(=O)N(C)C(=O)C3N2NC(=O)OC(C)(C)C)c2ccccc12 (stereo not given)	0.152	-0.129	-0.0107	0.669	1.62	1.81	0.937	-1.35 (inactive)	1.37	0.0881
C=CC1c2cc(O)c(OC)cc2CCN1Cc1cccc(OC(F)(F)F)c1 (stereo not given)	0.335	-0.145	-0.103	-0.605	-0.137	1.59	1.1	0.385 (inactive)	-0.108	-0.268
[N-]=[N+]=Nc1ccccc1C[C@]1(C(=O)NCC(O)CO)N=C(c2ccc(OCCCO)cc2)O[C@H]1c1ccccc1 (stereo not given in full)	0.451	0.533	-0.0328	0.0717	0.641	1.93	0.867	-0.666 (inactive)	1.56	-0.0391
C#CCN(C/C=C/c1ccccc1)[C@H](CO)c1ccccc1	-0.565	0.484	-0.182	-0.254	0.261	-0.516	-0.0706	-0.786 (inactive)	0.288	0.0156
C=C(C)[C@@H]1CC=C(C(O)C2C=CC3C(=O)NC(=O)C3N2Nc2ccc(Cl)cc2Cl)CC1 (stereo not given in full)	0.917	0.403	0.0095	0.117	1.42	1.35	0.953	1.3 (inactive)	1.2	-0.0645
CCCCC(=C=CC[C@H](O)c1cccc(OCCO)c1)C[C@H](O)c1ccccn1	-0.37	0.0714	-0.112	0.528	-0.202	0.163	0.719	-0.692 (inactive)	-0.157	-0.236
C=C(CCCC)/C(=C/C[C@H](OC(C)=O)c1ccccc1OCCO)c1cnc2ccccc2c1	-0.279	0.0976	-0.115	0.506	0.3	0.324	1.04	-1.48 (inactive)	0.162	0.0505
COc1ccc([Si](C)(C)[C@@H]2[C@@H](CCO)O[C@]3(C(=O)N(Cc4cccc(N5CCOC5=O)c4)c4ccccc43)[C@H]2C)cc1	0.0806	0.229	-0.0704	0.289	1.03	0.775	0.953	-1.65 (inactive)	0.0855	-0.156
CCCCC(=C=CC[C@@H](O)c1cccc(OCCO)c1)C[C@@H](O)c1ccccn1	-0.528	0.775	-0.0771	0.702	0.0548	0.23	1.12	1.36 (inactive)	0.381	-0.0618
COc1ccc([Si](C)(C)[C@@H]2[C@@H](CC(=O)N3CCC[C@H]3CO)O[C@]3(C(=O)N(Cc4cccc(I)c4)c4ccccc43)[C@H]2C)cc1	0.07	1.29	-0.137	0.192	1.08	0.916	1.17	-1.06 (inactive)	0.453	-0.0994
CCOC(=O)[C@H]1C/C=C/C[C@H](C(=O)OCC)C(=O)O[C@H]2[C@@H](OC)O[C@H](CO)[C@@H](OC(=O)c3ccc(Br)cc3)[C@@H]2OC1=O	0.0086	0.014	-0.0459	-0.0304	-0.0686	0.132	0.517	-0.0847 (inactive)	-0.0976	0.0566
COc1ccc(CCNC(=O)[C@@]2(C)c3ccccc3C(=O)N(c3ccc(C)cn3)[C@H]2c2ccc(CO)cc2)cc1	-0.561	-0.997	-0.171	-0.516	-0.859	0.884	1.34	1.07 (inactive)	-0.389	-0.13
CCCCCCc1nc(-c2ccc(-c3ccc(Cl)c(Cl)c3)o2)cc2c1[Si](C(C)C)(C(C)C)O[C@H]2c1ccccc1	0.0771	-0.543	-0.116	-0.379	-0.797	0.501	-0.412	0.213 (inactive)	-0.265	0.0505
C=CCOC(=O)[C@H]1[C@@H]2C(=O)O[C@@H](c3ccccc3)[C@@H](c3ccccc3)N2[C@@H](c2ccc(OCCOC(=O)[C@@H]3C[C@@H]4C(=O)N5CCC[C@H]5C(=O)N4[C@@H]3c3cccc(OCCO)c3)cc2)[C@]12C(=O)Nc1ccc(I)cc12	-0.34	1.19	-0.104	0.397	0.373	1.05	1.31	0.984 (inactive)	0.447	-0.12
COC(=O)[C@@]1(Cc2ccc(OC)cc2)[C@H]2c3cc(C(=O)N4CCCC4)n(CCc4ccc(O)c(O)c4)c3C[C@H]2CN1C(=O)c1ccccc1	1.65	0.269	0.0215	0.0359	1.33	2.26	1.11	2.61 (inactive)	0.939	-0.156
O=C1C2C=CC(C(O)c3ccc4c(c3)OCO4)N(Nc3ccc([N+](=O)[O-])cc3)C2C(=O)N1c1ccccc1 (stereo not given)	-0.407	0.566	0.0019	0.791	1.05	0.626	0.65	-0.383 (inactive)	0.314	-0.134
COc1ccccc1CN1C(=O)c2ccccc2[C@@]2(Cc3ccccc3N(CCCN(C)C)C2=O)[C@@H]1c1ccc(CO)cc1	-0.302	-0.252	-0.0396	-0.0231	0.137	-0.141	0.0968	0.0544 (inactive)	-0.201	-0.0645

SMILES	composite z-score [1]	composite z-score [2]	composite z-score [3]	composite z-score [4]	composite z-score [5]	composite z-score [6]	composite z-score [7]	z-score [8]	composite z-score [9]	composite z-score [10]
O=C1OCCC/C=C\[C@H]2OC34C=CCN(c5ccc6ccccc6c5)C(=O)[C@H]3N(CCCCCO)C(=O)[C@@H]4C12 (stereo not given in full)	0.149	-0.763	-0.195	-0.759	-0.367	-0.634	-0.773	0.815 (inactive)	-0.602	-0.169
COc1ccc(C(=O)Nc2cccc(CN3C(=O)[C@]4(O[C@H](CCn5cc(CCO)nn5)[C@@H]([Si](C)(C)c5ccc(OC)cc5)[C@@H]4C)c4ccccc43)c2)cc1	0.287	-0.161	-0.116	-0.13	0.91	0.654	1.04	-2.91 (inactive)	0.372	-0.137
O=C1NC(=O)C2C1C=CC(C(O)C=Cc1ccc([N+](=O)[O-])cc1)N2Nc1ccc(Cl)cc1Cl (stereo not given)	1.03	0.723	0.136	0.797	1.69	1.87	1.12	0.0592 (inactive)	0.939	0.206
COCCOC(=O)N1C(=O)[C@@]2(c3cc(C#CC4(O)CCCCCC4)ccc31)[C@H](C(=O)Nc1nc3ccccc3s1)[C@H]1C(=O)O[C@H](c3ccccc3)[C@H](c3ccccc3)N1[C@@H]2c1ccccc1OCCO	0.184	1.29	-0.0503	0.94	1	1.54	1.29	1.86 (inactive)	0.461	-0.0618
COC(=O)C(CC#Cc1ccc2c(c1)[C@]1(C(=O)N2)[C@H](c2ccccc2OCCO)N2[C@H](c3ccccc3)[C@H](c3ccccc3)OC(=O)[C@H]2[C@@H]1C(N)=O)C(=O)OC	1.88	0.726	0.255	0.774	0.806	1.69	1.32	-1.84 (inactive)	1.84	0.087
C[N+](C)(C)CCCCCCNC(=O)[C@H]1C[C@H]2C(=O)N[C@@H](Cc3ccccc3)C(=O)N2[C@H]1c1cccc(OCCO)c1	-0.429	0.652	-0.0266	0.293	0.357	0.318	1.31	3.64 (inactive)	-0.0975	-0.0645
COc1cc(OC)c(C(O)C2C=CC3C(=O)NC(=O)C3N2Nc2ccccn2)cc1Br (stereo not given)	0.159	0.56	-0.0494	0.561	1.24	1.48	1.44	1.21 (inactive)	0.0594	-0.141
COCC(=C=CC[C@H](O)c1cccc(OCCO)c1)CCO	-0.44	-0.625	-0.0347	0.242	-0.137	1.12	0.711	1.02 (inactive)	0.235	-0.0645
C=CCNC(=O)[C@@H]1[C@H]2C(=O)O[C@H](c3ccccc3)[C@H](c3ccccc3)N2[C@H](c2ccc(OCCO)cc2)[C@@]12C(=O)N(C(=O)OCCOC)c1ccc(C#CCNC(N)=O)cc12	0.204	0.672	-0.0502	0.399	1.25	0.748	1.1	0.635 (inactive)	0.798	-0.0994
NC(=O)N1C(=O)C2C(C1=O)C1C=C(CCCO)C2C(C2CC2)N1Cc1cc2c(cc1Br)OCO2 (stereo not given)	0.225	-0.13	-0.093	-0.33	-0.191	0.946	0.982	-0.472 (inactive)	0.0364	-0.0994
COC(=O)[C@@]1(Cc2ccc(OC)cc2)[C@H]2c3cc(C(=O)N(C)C)n(Cc4ccc(C(F)(F)F)nc4)c3C[C@H]2CN1C(=O)c1ccccc1	0.125	0.114	0.0343	0.459	1.53	1.34	1.01	0.515 (inactive)	0.597	-0.0237
Cc1ccc(S[C@]2(C(=O)NCC(C)C)CC(=O)N(Cc3cc(C(F)(F)F)cc(C(F)(F)F)c3)[C@@H]2c2ccc(CO)cc2)cc1	0.436	-0.455	0.047	-0.272	-0.598	0.884	1.44	-0.775 (inactive)	0.0031	0.0749
COc1ccc(C(=O)Nc2ccc(CN3C(=O)[C@]4(O[C@H](CC(=O)N5CCC[C@H]5CO)[C@@H]([Si](C)(C)c5ccc(OC)cc5)[C@@H]4C)c4ccccc43)cc2)cc1	-0.332	0.355	-0.0715	0.656	0.351	1.42	1.31	-1.54 (inactive)	-0.0939	0.0749
COC(=O)[C@]1(Cc2ccccc2)N=C(c2ccc(OCCCO)cc2)O[C@@H]1c1ccccc1N=[N+]=[N-]	-0.186	0.179	-0.0268	-0.13	0.473	0.314	0.764	4.51 (inactive)	0.551	0.0373
COc1ccc(CCNC(=O)[C@@]2(c3ccc([N+](=O)[O-])cc3)CC(=O)N(CC34CC5CC(CC(C5)C3)C4)[C@@H]2c2ccc(CO)cc2I)cc1	-0.235	1	0.0569	0.377	0.6	1.09	1.2	-1.64 (inactive)	-0.0217	-0.446
NCCCCCCNC(=O)[C@H]1C[C@H]2C(=O)N[C@@H](Cc3ccccc3)C(=O)N2[C@H]1c1cccc(OCCO)c1	0.135	0.537	0.0227	0.534	0.427	1.7	0.922	1.7 (inactive)	0.482	-0.0346
[N-]=[N+]=Nc1ccccc1[C@H]1OC(c2ccc(OCCCO)cc2)=N[C@@]1(CCS(=O)(=O)c1ccccc1)C(=O)NCc1ccccc1	-0.196	0.144	0.0843	0.935	1.66	1.44	1.34	5.01 (inactive)	1.58	0.258
